Test [1] concerns the target Phenylethanolamine N-methyltransferase (Homo sapiens) (UniProt P11086). In words: Confirmatory Screen for Target Class Profiling of Small Molecule Inhibitors of Methyltransferases (AID 1745852). The following applies: MTase-Glo luminescence, SAH detection, recombinant enzyme; measured here: PNMT max response; stronger effect = lower value.
For test [2], the target named is Glutathione peroxidase 1 (Homo sapiens) (UniProt P07203). The test is described as follows: Primary qHTS Assay for Inhibitors of Recombinant Selenoprotein Glutathione Peroxidase 1 (GPX1) (AID 1845191). Also: nearly all actives have a fitted effect of over 65% in size. Particulars: recombinant GPX1, GR-coupled NADPH fluorescence, 15 min; series mostly up to 48.8 µM. Summed up: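 GR-coupled assay: compounds preincubated 30 min at room temperature with GPX1, then reaction started with CHP; final 10 nM GPX1, 1 mM GSH, 0.5 mM CHP, 0.5 mM NADPH, 100 nM GR, 0.01% BSA, pH 7.5 Tris buffer. NADPH fluorescence (340/450 nm) read at 0 and 15 min.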
In general terms: In qHTS, concentration-response curves come from the screen itself.

Test [3] can be described thus: NCATS anti-infectives library activity on HEK293 viability as a counter-qHTS vs the C. elegans viability qHTS (AID 1745854). Particulars: HEK293 viability counter-screen; series mostly up to 41.8 µM. The gist of the method:
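HEK293 cells, 1500 per well, exposed 24 hr at 37C in 5% CO2 to compounds in a 1:5 titration, up to 41.7 uM final. Viability read as CellTiter-Glo luminescence after 10 min at room temperature.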

Test [4] is described as follows: NCATS anti-infectives library activity on the primary C. elegans qHTS viability assay (AID 1745855; calls by dose curve; also: potency is read from the fitted curve at half-maximal effect). Particulars: C. elegans worm area imaging, day 7; series mostly up to 41.8 µM. The gist of the method:
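Viability is taken from GFP fluorescence of PE254-GFP-FLuc C. elegans imaged by laser cytometry over 7 days. Ten L1 worms per well grow at 21 °C on TOP10 E. coli capsules with titrated compound; levamisole marks toxicity.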

Experimental findings from PubChem BioAssay (NCATS) are described below.

Molecules are shown by their SMILES. “And” between values parts separate entries of the source, which are not always exact repeats. Equal entries are not always repeated. Records with an inconclusive call do not appear. A call without a number means that no potency is given here. The source made the active and inactive calls. Unless noted, calls follow the shape of the dose curve; as a rule, active = well fitted curve in the direction sought with a large enough effect; inconclusive = small, poorly fitted or top-dose-only effect, or another doubt; inactive = no such curve, though single readings can be large; an effect the other way counts as inactive or inconclusive.

Glutathione peroxidase 1 (Homo sapiens), sequence (P07203 whole entry, looked up): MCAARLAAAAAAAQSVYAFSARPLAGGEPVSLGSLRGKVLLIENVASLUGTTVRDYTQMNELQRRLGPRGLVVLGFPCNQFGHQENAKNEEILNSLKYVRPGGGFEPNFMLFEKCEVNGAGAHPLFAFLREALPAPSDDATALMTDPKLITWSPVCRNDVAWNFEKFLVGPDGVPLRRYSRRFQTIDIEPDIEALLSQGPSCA
Phenylethanolamine N-methyltransferase (Homo sapiens), sequence (P11086 whole entry, looked up): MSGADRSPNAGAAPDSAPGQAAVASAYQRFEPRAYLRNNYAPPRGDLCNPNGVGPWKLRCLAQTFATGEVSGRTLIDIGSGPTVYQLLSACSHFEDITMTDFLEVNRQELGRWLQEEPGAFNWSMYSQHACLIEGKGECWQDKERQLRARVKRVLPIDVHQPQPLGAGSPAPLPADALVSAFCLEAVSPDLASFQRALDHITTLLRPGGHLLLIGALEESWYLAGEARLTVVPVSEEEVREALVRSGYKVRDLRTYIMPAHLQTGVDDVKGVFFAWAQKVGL

In the case of `CN1CCc2c(n(Cc3ccc(C(=O)NO)cc3)c3ccccc23)C1`, the activity in test [1] was 4.88%. Further, in test [2], the Potency result is “inactive”.
For the compound `O=C(O)c1nc(=O)[nH]c(=O)[nH]1`, the outcome in test [3] is “inactive”. Moreover, the Potency entry in test [2] is “inactive”.
On to `Cc1ccccc1-n1c(Cn2nc(-c3cccc(O)c3)c3c(N)ncnc32)nc2cccc(C)c2c1=O`, for which the activity in test [1] stood at 1.94%. Further, the Potency entry in test [2] is “inactive”.
For the compound `COc1ccc(-c2nc3ccc(C4=NNC(=O)CC4C)cc3[nH]2)cc1` (configuration not stated), the outcome in test [3] was “inactive”. The Potency entry in test [2] is “inactive”.
On to `CN(C)CCCNC(=O)c1ccc(-c2cc(O)c3ncccc3c2)cc1`, for which the activity in test [1] was -2.71% and -2.66%. The Potency result in test [4] and in test [2] was “inactive” in each case.
Turning to `CCN1C[C@H](C)n2c(c(O)c3c(=O)n(Cc4ccc(F)c(Cl)c4)nc(C(=O)NC)c32)C1=O`, the outcome in test [3] was “inactive”. Moreover, the Potency result in test [4] and in test [2] was “inactive” throughout.
Turning to `NS(=O)(=O)c1ccc(Nc2nc(OCC3CCCCC3)c3[nH]cnc3n2)cc1`, the activity in test [1] was -14.7%. In addition, the Potency result in test [2] was “inactive”.
On to `Nc1ncnc2c1c(-c1cccc(OCc3ccccc3)c1)cn2C1CC(CN2CCC2)C1` (configuration not stated), for which the activity in test [1] is -91.7%. In addition, in test [2], the Potency entry was “inactive”.
The like results for `Cc1ccc2c(c1)c1c(n2CCc2ccc(C)nc2)CCN(C)C1` were, in that order, -2.48% and “inactive”.
Taken in the same sequence, the figures for `CNC(=O)c1ccc2c(C(=Nc3cccc(CN(C)C)c3)c3ccccc3)c(O)[nH]c2c1` were -16.3% and “inactive”.
Taken in the same sequence, the figures for `Clc1ccc(C2(c3ccc(-c4cn[nH]c4)cc3)CCNCC2)cc1` were -4.19% and “inactive”.
For `Cc1cn([C@@H]2C[C@@H](O)[C@H](CO)O2)c(=O)[nH]c1=O`, the outcome in test [3] was “inactive”. Also, in test [2], the Potency result was “inactive”.
In the case of `N[C@@H](CC(=O)N1CCn2c(nnc2C(F)(F)F)C1)Cc1cc(F)c(F)cc1F`, in test [3], the outcome was “inactive”. Besides, the Potency result in test [2] was “inactive”.
Regarding `CC(C)CNc1ccnc(NCc2csc(-c3ccccc3)n2)n1`, in test [1], the activity is -20.3%. Also, in test [2], the Potency result is “inactive”.
Taken in the same sequence, the figures for `Nc1[nH]nc2nnc(-c3c(-c4ccccc4)nn4ccccc34)cc12` were -92.5% and “inactive”.
On to `Cc1ccc(S(=O)(=O)OCC(=O)Nc2ccc(C(=O)O)c(O)c2)cc1`, for which the outcome in test [3] was “inactive”. In addition, the Potency in test [4] was 12.9 µM (active).
On to `CC(C)[C@H](O)C(=O)N[C@@H](C)C(=O)N[C@@H]1C(=O)N(C)CCc2ccccc21`, for which the outcome in test [3] was “inactive”. Moreover, the Potency entry in test [2] was “inactive”.
`c1cc(OCCN2CCCCC2)cc(-c2n[nH]c3ccc(-c4ncn[nH]4)cc23)c1`: the activity in test [1] is -6.71%.
For the compound `CNC1CCC(N(Cc2cccc(-c3ccncc3)c2)C(=O)c2sc3ccccc3c2Cl)CC1` (configuration not stated), the activity in test [1] is -20.3%. Besides, the Potency result in test [2] is “inactive”.
For `CC(C)CN(C[C@@H](O)[C@H](Cc1ccccc1)NC(=O)O[C@H]1CO[C@H]2OCC[C@H]21)S(=O)(=O)c1ccc(N)cc1`, the outcome in test [3] is “inactive”. For the same compound, the Potency entry in test [2] was “inactive”.
Turning to `c1ccc(-c2oc3ncnc(NC[C@@H]4CCCO4)c3c2-c2ccccc2)cc1`, the activity in test [1] was -56.7%. In addition, in test [2], the Potency entry was “inactive”.
With `Fc1ccc(CNc2ncnc3ccc(F)cc23)cc1`, the outcome in test [3] is “inactive”. Besides, the Potency entry in test [2] was “inactive”.
As to `COc1ccc2ccc(=O)oc2c1CC=C(C)C`, the outcome in test [3] was “inactive”.
Still for that read-out and setting: the value for `CCOC(=O)c1c(CSc2ccccc2)n(C)c2cc(Br)c(O)c(CN(C)C)c12` was “inactive”.
Regarding `CC1(COc2ccc3c(c2)ncn3-c2ccc3cccc(N4CCC(N)CC4)c3n2)COC1`, the activity in test [1] is -30.6%.
Consider `Cc1ccc2c(=O)c3cccc(CC(=O)O)c3oc2c1C`, for which the outcome in test [3] is “inactive”. Also, the Potency result in test [2] was “inactive”.
Turning to `C[C@@]1(c2cc(-c3cncnc3)c(F)cc2F)CCSC(N)=N1`, the outcome in test [3] is “inactive”.
Still for that read-out and setting: the value for `CN(C)CCN(Cc1ccc(Cl)cc1)c1ccccn1` was “inactive”.
